# TRPML1 ag: human mucolipin-1 channel agonism | hit rate 0.12% among 410,000 | TRPML1-expressing cells, Ca2+ dye fluorescence, FDSS | AID 624414 | activation, % (no concentration beside the values); in the data active means activation above about 50%; inconclusive means mostly about 30% to 49%; further: 0% is about no effect
#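 Agonist activity was taken from a 110 s kinetic Ca2+ dye read on the FDSS after pinning compounds onto TRPML1-DL cells. The cells were seeded at 1,500/well with Tet inducer, incubated about 16 h, then dye-loaded at room temperature.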
# TRPV1 potentiator: potentiators of human vanilloid receptor 1 (TRPV1); TRPV1-expressing cells, Fluo-8 calcium influx, capsaicin EC20 potentiation; potentiation, % at 8.33 µM; hit rate 0.02% among 320,000; in the data active means potentiation above about 80%; inconclusive means between about 30% and that limit; further: 0% is about no effect
# Target sequence (Q8NER1 whole entry, looked up): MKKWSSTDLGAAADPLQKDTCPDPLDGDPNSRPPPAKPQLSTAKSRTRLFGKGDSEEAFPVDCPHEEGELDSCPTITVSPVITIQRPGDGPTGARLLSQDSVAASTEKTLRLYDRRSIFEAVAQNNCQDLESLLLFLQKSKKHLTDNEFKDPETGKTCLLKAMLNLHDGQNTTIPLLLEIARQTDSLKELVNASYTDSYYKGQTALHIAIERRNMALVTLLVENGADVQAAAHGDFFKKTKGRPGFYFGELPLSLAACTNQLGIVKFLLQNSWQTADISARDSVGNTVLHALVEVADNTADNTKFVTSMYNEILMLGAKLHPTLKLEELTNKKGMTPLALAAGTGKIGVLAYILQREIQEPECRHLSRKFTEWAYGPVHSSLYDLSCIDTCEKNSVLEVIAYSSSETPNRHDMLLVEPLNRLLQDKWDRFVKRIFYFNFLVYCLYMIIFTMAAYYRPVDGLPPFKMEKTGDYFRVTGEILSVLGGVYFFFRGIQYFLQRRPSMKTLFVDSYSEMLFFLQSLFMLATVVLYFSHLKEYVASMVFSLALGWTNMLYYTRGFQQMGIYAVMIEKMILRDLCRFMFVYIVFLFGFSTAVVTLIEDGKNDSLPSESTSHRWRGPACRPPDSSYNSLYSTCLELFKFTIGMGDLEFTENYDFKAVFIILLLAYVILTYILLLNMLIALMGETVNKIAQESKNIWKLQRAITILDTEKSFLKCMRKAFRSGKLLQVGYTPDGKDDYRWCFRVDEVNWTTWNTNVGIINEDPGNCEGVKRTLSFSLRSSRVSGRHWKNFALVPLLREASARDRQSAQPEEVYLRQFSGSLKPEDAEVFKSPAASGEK
#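 Fluo-8 calcium influx in TRPV1-expressing cells, kinetic read (ex 480/em 520 nm). Compound added and read 3 min for agonist activity, followed by capsaicin at EC20 final and 2 min further read for enhancement.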
# A-T KAP1 phos: potential ataxia-telangiectasia treatment | F2112 A-T fibroblasts, KAP-1 phosphorylation AlphaLISA; neocarzinostatin DNA damage 30 min before lysis | Potency, µM (highest dose often 57.5 µM), without a hit: top-dose activation, hits mostly activators | hit rate 0.19% among 320,000 | AID 485349; active means well fitted activation curve with a large enough effect; inconclusive means small, poorly fitted or top-dose-only effect; inactive means no such curve, though single readings can be large or run the other way; further: potency means the concentration at half of the fitted maximal effect; % of control where 0% means no effect; nearly all actives have a fitted effect of over 45% in size
#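 ATM-like activity read as KAP-1 phosphorylation via AlphaLISA donor/acceptor antibody pairs after lysis and 6 hr at 25C. Cells were ATM-null patient fibroblasts (F2112, hTERT), dosed 60 min, then exposed to the DSB inducer NCS for 30 min.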
# TRPML1 inh: blocks the human TRPML1 channel | Q9GZU1 | activity change, negative = inhibition, % (test concentration not listed) | TRPML1-inducible cells, Ca2+ dye fluorescence, FDSS; hits give low values; inhibition of EC80 agonist-evoked calcium signal | hit rate 0.02% among 390,000 | AID 624415; in the data active means activity change below about -50%; inconclusive means between about -30% and that limit;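 further: stimulus is agonist 54-4 at its EC80 concentration; on the % scale 0 is the no-effect control and ±100 the full control effect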
#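 Calcium fluorescence in TRPML1-DL cells induced overnight with Tet: a 110 s read after compound pin addition, then a 110 s antagonist read after challenge with 54-4 at 4 uM final (EC80).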
# TRPV1 agonist: agonists of human vanilloid receptor 1 (TRPV1); Q8NER1; activation, % at 8.33 µM; TRPV1-expressing cells, Fluo-8 calcium influx, agonist mode; hit rate 0.19% among 320,000; in the data active means activation above about 80%; inconclusive means between about 30% and that limit; further: 0% is about no effect
#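 TRPV1-expressing cells were cultured overnight at 35.5C and loaded with Fluo-8 calcium dye for 40 to 90 min at room temperature. After a 10 s baseline, compound was added and calcium influx was read kinetically for 3 min (ex 480/em 520 nm).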
# * marks the source's active call; other numbers are inactive results; u = inconclusive; x = no result given; [ ] = dose if it differs, or a comment. Shown are actives, neighbours in structure and some others; about 0.41% of the full set was active somewhere.
SMILES,TRPML1 ag,TRPV1 potentiator,A-T KAP1 phos,TRPML1 inh,TRPV1 agonist
Cc1ccc(C)c(N2CCN(C(c3ccccc3)c3nnnn3C(C)(C)C)CC2)c1 (centres undefined),86*,x,x,x,x
Cc1ccc(NC(=O)c2cc(S(=O)(=O)N3CCOCC3)cs2)cc1,-1,-9,4%,5,81*
O=C(Cc1cccs1)Nc1cccc(-c2ccc3nncn3n2)c1,0,85*,-1%,-9,3
Cc1ccc(C(=O)NNC(=S)NC(=O)c2ccc(Cl)cc2)cc1,61*,x,7%,-17,x
O=C(COc1ccccc1C(=O)Nc1ccccc1)Nc1ccc2ccccc2c1,0,x,x,x,x
CC1C/C(=C/c2cccn2C)C(=O)/C(=C/c2cccn2C)C1 (centres undefined),28,-3,-1%,-14,100*
CC(C)(C)C(=O)NC(=S)NNC(=O)c1sc2ccccc2c1Cl,71*,-22,-7%,0,u
COCCCNc1oc(/C=C/c2ccccc2)nc1C#N,-1,-26,16µM*,18,u
CCC(C)Sc1cc(-c2nc3ccc(C)cn3c2NCc2ccccc2)ccc1OC (centres undefined),1,x,x,71,x
O=[N+]([O-])c1ccc(/C=C/C2=NN(c3ccccc3)C(c3ccco3)C2)cc1 (centres undefined),60*,26,4%,-13,u
COc1cc(OC)c(/C=C/c2ccc3ccccc3[n+]2C)c(OC)c1,3,x,x,x,x
Cc1ccc(-n2nnnc2SCC(=O)NC(=O)Nc2ccc3c(c2)OCCO3)cc1,0,2,-4%,-11,1
OC(CC#CCN1CCCC1)(c1ccccc1)c1ccccc1,0,-3,-12%,2,1
Oc1ccc(N=Nc2ccc3c(c2)OCO3)c2ccccc12,x,6,10µM*,x,3
Nc1ccccc1N=Cc1ccc(-c2cccc(Cl)c2)o1,0,1,5%,-12,117*
CCC[n+]1c2ccccc2cc2ccccc21,1,-11,40µM*,5,8
Cc1nc(SCC(=O)CC(=O)OC(C)C)c(C#N)c(C)c1C,71*,10,8%,-1,4
O=C(Cc1ccc(OCCc2ccccc2)cc1)NO,-1,x,x,x,x
O=C(c1ccccc1)C(c1ccccc1)[n+]1csc2ccccc21 (centres undefined),0,x,x,x,x
NC1C(N)C(N)C1N (centres undefined),0,x,x,x,x
CCC(C)(C(=O)NC1CCCC1)N(C)C(=O)c1ccccn1 (centres undefined),2,89*,-1%,17,5
c1ccc(N(c2ccccc2)c2nc(N3CCCC3)nc(-n3ccnc3)n2)cc1,0,3,20%,5,u
COC(=O)/C=C1\SC(=Nc2ccc(Cl)c(Cl)c2)NC1=O,1,15,0%,26,-6
O=C(CNc1cccc(C(F)(F)F)c1)N/N=C/c1cccc(Br)c1,0,5,-1%,-3,11
CC(C)(C)n1ncc2c(=O)n(Cc3ccccc3CS(=O)(=O)c3ccccc3)cnc21,1,x,x,-7,x
SMILES,TRPML1 ag,TRPV1 potentiator,A-T KAP1 phos,TRPML1 inh,TRPV1 agonist
O=C(C1CCCN(Cc2ccccc2F)C1)N1CCc2ccccc2C1 (centres undefined),0,-7,40µM*,-1,5
O=C([C@@H]1CC=C[C@@H]2CCN(C3CCCCC3)C(=O)[C@@H]21)N1CCOCC1,0,x,x,x,x
COc1cc2c(NC3CCN(C(C)C)CC3)nc(N3CCCN(C)CC3)nc2cc1OCCCN(C)C,0,x,x,x,x
Cc1cccc(/C=C/c2cccs2)n1,0,x,x,x,x
CCNc1nc(NCc2ccco2)c2ccccc2n1,72*,x,x,x,x
O=C1c2ccccc2C(=O)N1c1nc(-c2ccc(F)cc2)cs1,-1,x,x,x,x
COc1cc(C#Cc2c(-c3cncn3C)n(C)c3ccc(-c4cc(OC)c(OC)c(OC)c4)cc23)cc(OC)c1,-1,x,10%,-2,x
CCOc1ccc(NC(=O)c2nc(S(=O)(=O)Cc3ccc(F)cc3)ncc2Cl)cc1,1,x,x,x,x
Clc1ncc(C#Cc2ccccc2)c2ncncc12,4,x,x,x,x
CC1Cc2ccccc2C[N+]1(C)CC(=O)c1cccc([N+](=O)[O-])c1 (centres undefined),0,x,x,x,x
Cc1c(O)ccc2c1OC(C)(C)CC2,-1,x,x,x,x
CC(=O)N1CCN(c2nc(CC(C)C)c3c(c2C#N)CCC3)CC1,0,21,5%,34,93*
CS(=O)(=O)c1[nH]nc(-c2cccc(Cl)c2)c1C#N,0,12,40µM*,4,1
CCN(CC)c1ccc(/C=C2\C(=O)c3ccc(C(=O)O)cc3C2=O)cc1,78*,3,-15%,-16,u
C=C1C=C(C(F)F)n2ncc(C(=O)NCc3ccc(F)cc3)c2N1,-1,x,x,x,x
COc1ccc(CCNC(=O)CCCOc2cccc(C)c2C)cc1OC,1,13,4%,12,83*
Cc1ccc(/C=N/Nc2nc(N3CCCCC3)nc(N3CCCCC3)n2)o1,1,2,4%,15,85*
CN(C)C(=O)c1ccc(/C=C/c2ccnc3ccccc23)cc1,18,x,x,x,x
N#CC(C#N)=C1C=C2C=C(N3CCCCCC3)CCC2CC1 (centres undefined),100*,-6,17%,-16,93*
CC(C)[C@H](NC(=O)c1cc2cc(Cl)ccc2n1C)C(=O)N1CCC(C(=O)O)CC1,0,-17,-1%,-11,-1
Cc1c(C(=O)Nc2cccc(F)c2)sc2nc(-c3cc4ccccc4oc3=O)[nH]c(=O)c12,0,x,x,-1,x
COc1cccc(-n2c(=O)c3ccccc3n3c(=S)[nH]nc23)c1,-1,4,-6%,-51*,-1
COc1ccc2c(c1)cc(C(=O)N[C@H](C(=O)N1CCC(C(=O)O)CC1)C(C)C)n2C,0,-1,7.1µM*,-8,-1
COc1ccc(N(CCC#N)C(=O)/C(C#N)=C\c2cccs2)cc1,3,27,3.2µM*,-7,3
CCC(C)Sc1cc(-c2nc3cc(C)ccn3c2NC2CCCCC2)ccc1OC (centres undefined),0,x,29%,-4,x
O=C(NCc1ccccc1)c1ccc(C(=O)N(C2CCCCC2)C2CCCCC2)cc1,119*,4,x,u,u
COC(=O)C1=C(C)N(Cc2ccccc2)C(=S)N[C@H]1c1ccccc1,65*,u,-5%,-22,-1
Nc1ccc(/C=C/c2cc(Cl)nc3ccccc23)cc1,11,x,x,x,x

# Source: PubChem BioAssay (National Center for Advancing Translational Sciences (NCATS))
